# Experimental data as given in PubChem BioAssay (NCATS).
# “And” between values parts separate entries of the source, which are not always exact repeats. Equal entries are not always repeated. Results filed as inconclusive are left out. A call without a number means that no potency is given here. Some structures have more than one record in an assay (separate samples or runs), and their calls can disagree. The source made the active and inactive calls. The call rests on the fitted dose curve; in most records, active means well fitted curve in the direction sought with a large enough effect; inconclusive means small, poorly fitted or top-dose-only effect, or another doubt; inactive means no such curve, though single readings can be large; an effect the other way counts as inactive or inconclusive.
# Experiments:
# [1] = target: Glutathione peroxidase 1 (Homo sapiens) (UniProt P07203); assay: Primary qHTS Assay for Inhibitors of Recombinant Selenoprotein Glutathione Peroxidase 1 (GPX1) (AID 1845191); further: nearly all actives have a fitted effect of over 65% in size
# Summary of the method: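 GR-coupled assay: compounds preincubated 30 min at room temperature with GPX1, then reaction started with CHP; final 10 nM GPX1, 1 mM GSH, 0.5 mM CHP, 0.5 mM NADPH, 100 nM GR, 0.01% BSA, pH 7.5 Tris buffer. NADPH fluorescence (340/450 nm) read at 0 and 15 min.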
# [2] = target: Phospholipid hydroperoxide glutathione peroxidase GPX4 (Homo sapiens) (UniProt P36969); assay: Primary qHTS Assay for Inhibitors of Recombinant Selenoprotein Glutathione Peroxidase 4 (GPX4) (AID 1845192); further: nearly all actives have a fitted effect of over 65% in size; further: potency means the concentration at half of the fitted maximal effect
# Summary of the method: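 GR-coupled assay: recombinant GPX4 preincubated 30 min with compound at room temperature; final 200 nM GPX4, 1 mM GSH, 0.5 mM cumene hydroperoxide, 0.5 mM NADPH, 100 nM GR, 0.01% BSA, pH 7.5 Tris. NADPH fluorescence (340/450 nm) read at 0 and 15 min.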
# [3] = Quantitative High-Throughput drug screen in 47 multiple myeloma cell lines against the NCATS MIPE library collection: Delta47_JCRB cell viability assay (AID 1918925; further: nearly all actives have a fitted effect of over 45% in size; further: potency means the concentration at half of the fitted maximal effect)
# Summary of the method: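 CellTiter-Glo luminescence (ATP) after 48 h compound exposure, 37C/5% CO2; 500 cells/well; MIPE 4.0 approved/investigational drugs pinned in; DMSO = 100%, media only = 0% viability.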
# [4] = Quantitative High-Throughput drug screen in 47 multiple myeloma cell lines against the NCATS MIPE library collection: FR4_PLB cell viability assay (AID 1918924; further: nearly all actives have a fitted effect of over 35% in size; further: potency means the concentration at half of the fitted maximal effect)
# Summary of the method: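 Inhibition of cell viability is measured here. Each line was plated at 500 cells per well, treated with MIPE 4.0 drugs, kept 48 hours at 37C, then assayed for ATP content by CellTiter-Glo luminescence.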
# [5] = Primary fluorescence-based thiol-reactive (MSTI) qHTS assay for identification of artifact compounds. (AID 1845221); further: nearly all actives have a fitted effect of over 65% in size; further: potency means the concentration at half of the fitted maximal effect
# Summary of the method: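 Thiol-reactive compounds detected by quenching of 4 uM MSTI fluorescence (525/598 nm) after 1 h room-temperature dark incubation in PBS pH 7.4, 2% DMSO. qHTS titration; percent inhibition Hill-fitted against Acetyl-MSTI/MSTI controls.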
# [6] = tested on: Nanoluciferase (engineered Oplophorus gracilirostris luciferase); assay: Primary Nanoluciferase (NLuc) qHTS assay for identification of artifact compounds. (AID 1845222);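 further: NLuc secreted into diluted conditioned medium of S16 cells; series mostly up to about 54 µM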
# Summary of the method: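 qHTS format, against NLuc in S16 cell-conditioned medium. Nano-Glo substrate 1:100 was added after 15 min at room temperature. Luminescence was taken after a further 5 min.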
# [7] = Primary redox qHTS assay for identification of artifact compounds. (AID 1845223)
# Summary of the method: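 Amplex Red (25 uM) and HRP (250 mU/mL) in HBSS, with compounds for 15 min, then 250 uM DTT for 30 min, room temperature, dark. Fluorescence 525/598 nm read; normalized to DMSO and 10 uM DA3003; Hill fit.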
# [8] = target: Luciferin 4-monooxygenase (Photinus pyralis) (UniProt P08659); assay: Primary firefly luciferase (FLuc) qHTS assay for identification of artifact compounds. (AID 1845220); further: nearly all actives have a fitted effect of over 60% in size
# Summary of the method: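 Titrated compounds were incubated 15 min at RT, protected from light, with luciferin and ATP at 10 uM; reaction started with 10 nM FLuc, luminescence imaged at 5 min, and concentration-response fitted by Hill equation.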
# Chain of Phospholipid hydroperoxide glutathione peroxidase GPX4 (Homo sapiens) (P36969 whole entry, looked up): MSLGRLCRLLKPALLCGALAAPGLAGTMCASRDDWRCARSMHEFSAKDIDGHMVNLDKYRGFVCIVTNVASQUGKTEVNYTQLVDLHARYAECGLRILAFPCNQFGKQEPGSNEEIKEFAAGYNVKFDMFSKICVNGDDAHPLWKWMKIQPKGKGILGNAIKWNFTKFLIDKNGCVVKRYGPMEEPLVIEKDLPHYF
# Chain of Glutathione peroxidase 1 (Homo sapiens) (P07203 whole entry, looked up): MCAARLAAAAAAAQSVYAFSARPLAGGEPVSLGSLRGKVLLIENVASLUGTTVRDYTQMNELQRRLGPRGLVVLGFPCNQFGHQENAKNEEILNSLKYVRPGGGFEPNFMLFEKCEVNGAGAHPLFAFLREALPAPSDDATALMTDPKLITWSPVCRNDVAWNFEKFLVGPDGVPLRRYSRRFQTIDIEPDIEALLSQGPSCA
smiles,measurement,setting,value
CC1=C(CC(=O)O)c2cc(F)ccc2C1=Cc1ccc(S(C)=O)cc1 (stereo unspecified),Potency,[1],inactive
same,Potency,[2],inactive
same,Potency,[3],3.72 µM (active)
C=C1c2cccc(O)c2C(O)=C2C(=O)[C@@]3(O)C(O)=C(C(N)=O)C(=O)[C@@H](N(C)C)[C@@H]3[C@@H](O)[C@H]12,Potency,[2],11.4 µM (active)
same,Potency,[4],16.6 µM (active)
CC(C)Oc1cc(Nc2nc(N[C@@H](C)c3ccc(F)cn3)ncc2Cl)[nH]n1,Potency,[1],inactive
same,Potency,[2],inactive
same,Potency,[3],8.33 µM (active)
COc1ccc(-c2oc3c(CC=C(C)C)c(O)cc(O)c3c(=O)c2O)cc1,Potency,[1],inactive
same,Potency,[4],20.9 µM (active)
Cc1cc(-c2ncc(CC(=O)Nc3ccc(-c4cnccn4)cn3)cc2C)ccn1,Potency,[1],inactive
same,Potency,[5],inactive
same,Potency,[6],inactive
same,outcome,[7],inactive
same,Potency,[3],14.8 µM (active)
CC1=C[C@@H]2[C@@H]([C@@H](O)C[C@@]3(C)[C@H]2C[C@@H](C)[C@]3(O)C(=O)CO)[C@@]2(C)Cc3cnn(-c4ccccc4)c3C=C12,Potency,[1],inactive
same,Potency,[5],inactive
same,Potency,[6],inactive
O=C(Nc1ccc(OC(F)(F)F)cc1)c1sccc1NCc1ccnc2ccccc12,Potency,[2],inactive
same,Potency,[5],inactive
same,Potency,[6],inactive
same,outcome,[7],inactive
same,Potency,[4],4.69 µM (active)
same,Potency,[3],5.26 µM (active)
O=C(NC[C@H](O)CO)c1ccncc1Nc1ccc(I)cc1F,Potency,[1],inactive
same,Potency,[2],inactive
same,Potency,[3],11.8 µM (active)
Cc1cc2c(cc1C1(c3ccc(C(=O)O)cn3)CC1)C(C)(C)CCC2(C)C,Potency,[2],inactive
same,Potency,[5],inactive
same,Potency,[6],inactive
same,outcome,[7],inactive
same,Potency,[4],inactive
Cn1cnc(-c2cc3nccc(Oc4ccc(NC(=S)NC(=O)Cc5ccccc5)cc4F)c3s2)c1,Potency,[2],inactive and 7.18 µM (active)
same,Potency,[8],inactive
same,Potency,[5],inactive
same,Potency,[6],inactive
same,outcome,[7],inactive
CCc1cc(-c2n[nH]c(C)c2-c2ccc3c(c2)OCCO3)c(O)cc1O,Potency,[2],inactive
same,Potency,[3],7.43 µM (active)
FC(F)(F)c1ccc(C=Cc2nc(COc3ccc(CCCCn4ccnn4)cc3)co2)cc1,Potency,[4],0.0662 µM (active)
CCN(CC)CCCCNc1nc2cc(Cl)c(Cl)cc2nc1-c1ccc(-c2cccs2)s1,Potency,[2],20.2 µM (active)
same,Potency,[4],10.5 µM (active)
same,Potency,[3],7.43 µM (active)
COc1cc2nccc(Oc3ccc(NC(=O)Nc4ccc(F)cc4F)c(F)c3)c2cc1OC,Potency,[2],inactive
same,Potency,[4],inactive
C[C@@H]1[C@H](C)CC[C@]2(C(=O)O)CC[C@]3(C)C(=CC[C@@H]4[C@@]5(C)CC[C@H](O)C(C)(C)[C@H]5CC[C@]43C)[C@@H]12,Potency,[4],42.9 µM (active)
COc1ccc2c(c1)c(C1=C(c3c[nH]c4ccccc34)C(=O)NC1=O)cn2CCCN(C)C,Potency,[2],inactive
same,Potency,[3],7.43 µM (active)
CN1CCN2c3ncccc3Cc3ccccc3C2C1 (stereo unspecified),Potency,[2],inactive
same,Potency,[4],inactive
same,Potency,[3],inactive
Cc1ccc(C2=Nc3ccc(Cl)cc3OC2)cc1,Potency,[2],inactive
same,Potency,[4],4.69 µM (active)
O=C(O)C1=CC(O)C(O)[C@H](O)C1 (stereo partly specified),Potency,[2],inactive
same,Potency,[4],inactive
same,Potency,[3],inactive
CC(C)c1c(C(=O)Nc2ccccc2)c(-c2ccccc2)c(-c2ccc(F)cc2)n1CC[C@H](O)C[C@@H](O)CC(=O)O,Potency,[4],14.8 µM (active)
CC(C)c1onc(-c2c(Cl)cccc2Cl)c1COc1ccc(C=Cc2cccc(C(=O)O)c2)c(Cl)c1,Potency,[4],inactive
CO[C@H]1O[C@@H]2O[C@@]3(C)CC[C@@H]4[C@@H](C)CC[C@@H]([C@H]1C)[C@@]24OO3,Potency,[4],inactive
CCNC(=O)[C@H]1O[C@@H](n2cnc3c(N)nc(NCCc4ccc(CCC(=O)O)cc4)nc32)[C@H](O)[C@H]1O,Potency,[4],inactive
CC=C(C(=CC)c1ccc(O)cc1)c1ccc(O)cc1,Potency,[4],20.9 µM (active)
O=S(=O)(O)c1ccc2cc(N=Nc3cc(S(=O)(=O)O)c4cccnc4c3O)ccc2c1,Potency,[5],0.15 µM (active)
same,outcome,[7],inactive
CN1CC(=O)N2C(Cc3c([nH]c4ccccc34)[C@H]2c2ccc3c(c2)OCO3)C1=O (stereo partly specified),Potency,[4],inactive
same,Potency,[3],inactive
O=C1Nc2ccc(I)cc2C1=Cc1cc(Br)c(O)c(Br)c1,Potency,[4],inactive
COc1c(C)cnc(Cn2cnc3c(Cl)nc(N)nc32)c1C,Potency,[2],inactive
same,Potency,[3],0.264 µM (active)
C[C@@H](O[C@H]1OCCN(Cc2n[nH]c(=O)[nH]2)[C@@H]1c1ccc(F)cc1)c1cc(C(F)(F)F)cc(C(F)(F)F)c1,Potency,[2],inactive
same,Potency,[4],29.6 µM (active)
O=C1C(CCC(O)c2ccc(F)cc2)C(c2ccc(O)cc2)N1c1ccc(F)cc1 (stereo unspecified),Potency,[4],inactive
same,Potency,[3],inactive
CN[C@@H]1[C@@H](O)[C@@H](O[C@@H]2[C@@H](O)[C@H](O[C@H]3O[C@H](CN)[C@@H](O)[C@H](O)[C@@H]3O)[C@@H](N)C[C@@H]2NC(=O)[C@@H](O)CN)OC[C@]1(C)O,Potency,[4],inactive
CN1c2ccccc2C(=O)N2CCc3c([nH]c4ccccc34)C21 (stereo unspecified),Potency,[8],inactive
same,Potency,[5],inactive
same,Potency,[6],inactive
same,outcome,[7],inactive
same,Potency,[4],inactive
same,Potency,[3],26.4 µM (active)
C[C@]12C=CC(=O)C=C1CC[C@@H]1[C@@H]2[C@@H](O)C[C@@]2(C)[C@@H]1CC[C@]2(O)C(=O)CO,Potency,[4],inactive
Cc1nn(Cc2ccccc2Cl)c(C)c1CN(C)CC(O)COc1ccc(Cl)cc1 (stereo unspecified),Potency,[2],inactive
same,Potency,[3],18.7 µM (active)
COc1nccc(-c2c(-c3ccc(F)cc3)ncn2C2CCNCC2)n1,Potency,[8],inactive
same,Potency,[5],inactive
same,Potency,[6],inactive
same,outcome,[7],inactive
